The results in this text go back to the supplement of paper PMC10127200.

Structures are written as SMILES. Counter-ions that a name gives are not always drawn.

The first assay relates to HEPG2. The experiment in a line: Euclidean distance of Cell Painting phenotypic profile (signed KS, 77 features) to DMSO centroid (dimensionless distance); 5 or 10 uM (library dependent); higher = stronger phenotypic change vs DMSO (phenoactivity). The settings on record: 48 h. The method, boiled down: (§1)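 Library compounds were applied at 10 or 5 uM, depending on the library, with 0.1% DMSO final, for 48 h to five cancer lines and a healthy fibroblast line. After staining, cells were imaged confocally at 20X across 9 fields per well, and Harmony extracted 77 features, each scored as a signed Kolmogorov-Smirnov statistic against vehicle wells on the same plate. Phenoactivity is the Euclidean distance between each profile and the median vehicle profile, with profiles first plate-position corrected, correlation-weighted and averaged over replicates at the top dose.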
`COc1c(C)c2c(c(O)c1C/C=C(\C)CCC(=O)OCCN1CCOCC1)C(=O)OC2` [Mycophenolate Mofetil] displayed an Euclidean distance of 2.76.
Same read-out and setting: the same measure for `C[C@@H]1C[C@H]2[C@@H]3C[C@H](F)C4=CC(=O)C=C[C@]4(C)[C@@]3(F)[C@@H](O)C[C@]2(C)[C@@]1(O)C(=O)CO` [Flumethasone]: 0.627; for `NC(=O)[C@@H]1CSSCCC(=O)N[C@@H](CCCCN=C(N)N)C(=O)NCC(=O)N[C@@H](CC(=O)O)C(=O)N[C@@H](Cc2c[nH]c3ccccc23)C(=O)N2CCC[C@H]2C(=O)N1` [Eptifibatide Acetate]: 0.664; for `COc1ccc2cc(C(=O)O)ccc2c1` [6-Methoxy-2-naphthoic acid]: 0.634.
Same read-out and setting: the same measure for `CCC(=O)O[C@]1(C(=O)CCl)[C@@H](C)C[C@H]2[C@@H]3CCC4=CC(=O)C=C[C@]4(C)[C@@]3(F)[C@@H](O)C[C@@]21C` [Clobetasol propionate]: 0.79; for `CCCc1nc2c(C)cc(-c3nc4ccccc4n3C)cc2n1Cc1ccc(-c2ccccc2C(=O)O)cc1` [Telmisartan]: 1.95.
Same read-out and setting: to `CCOC(=O)CCNc1cc(N2CCc3ccccc3CC2)nc(-c2ccccn2)n1` belongs 2.41; to `COc1ccc2[nH]c([S@@+]([O-])Cc3ncc(C)c(OC)c3C)nc2c1` [NEXIUM (esomeprazole magnesium)], 1.81.
The molecule `CC(C)(C)NCC(O)COc1cccc2c1CC(O)C(O)C2` (configuration not stated) [Nadolol] gave an Euclidean distance of 0.849.

A further assay concerns OVCAR4. The assay is described as above. The note with it: 48 h. Summed up:
as §1
On to `COc1c(C)c2c(c(O)c1C/C=C(\C)CCC(=O)OCCN1CCOCC1)C(=O)OC2` [Mycophenolate Mofetil], for which the Euclidean distance worked out at 3.19.
On the same count and under the same terms, to `C[C@@H]1C[C@H]2[C@@H]3C[C@H](F)C4=CC(=O)C=C[C@]4(C)[C@@]3(F)[C@@H](O)C[C@]2(C)[C@@]1(O)C(=O)CO` [Flumethasone] belongs 1.97; to `CN(C)Cc1cccc(N=C(c2ccccc2)c2c(O)[nH]c3cc(C(=O)N(C)C)ccc23)c1`, 1.3; to `NC(=O)c1ncn([C@@H]2O[C@H](CO)[C@@H](O)[C@H]2O)c1N` [Acadesine], 0.909.
The same measure, in the same setting: to `CCN(CC)CCOC(=O)C(c1ccccc1)c1ccccc1` [Adiphenine HCl] belongs 0.992; to `c1ccc(C2CN3CCSC3=N2)cc1` (single isomer, unassigned; (-)) [(-)-Tetramisole], 2.19; to `NCCCCCC(=O)O`, 1.43.
In turn, `NC(=O)[C@@H]1CSSCCC(=O)N[C@@H](CCCCN=C(N)N)C(=O)NCC(=O)N[C@@H](CC(=O)O)C(=O)N[C@@H](Cc2c[nH]c3ccccc23)C(=O)N2CCC[C@H]2C(=O)N1` [Eptifibatide Acetate] gave an Euclidean distance of 1.36.
The same measure, in the same setting: the same measure for `C[C@@H]1CN(CC(=O)Nc2ccc3c(c2)Cc2cccc(-c4cc(=O)cc(N5CCOCC5)o4)c2S3)C[C@H](C)O1`: 2.14; for `N=c1ccn2c(n1)O[C@H]1[C@H](O)[C@@H](CO)O[C@H]12` [Cyclocytidine HCl]: 4.57; for `CC(C)[C@H](O)C(=O)N[C@@H](C)C(=O)N[C@@H]1C(=O)N(C)CCc2ccccc21`: 1.03.
Same read-out and setting: the same measure for `Cc1ccc2c(=O)c3cccc(CC(=O)O)c3oc2c1C` [DMXAA (Vadimezan)]: 1.04; for `CCc1c(C(=O)NCCc2ccc(N3CCCCC3)cc2)[nH]c2ccc(Cl)cc12`: 1.47.
The same measure, in the same setting: the same measure for `CC(C)C[C@@H](C(=O)N[C@H](C(=O)OC1CCCC1)c1ccccc1)[C@H](O)C(=O)NO` [Tosedostat (CHR2797)]: 1.27.
Consider `C=CCn1c(=O)c2cnc(Nc3ccc(N4CCN(C)CC4)cc3)nc2n1-c1cccc(C(C)(C)O)n1`, for which the Euclidean distance came out at 3.95.
Still for that read-out and setting: to `Cc1cc(NC(=O)Nc2ccc(N(C)C)cc2)c2cc(F)cc(F)c2n1` belongs 0.985.
On the same count and under the same terms, the same measure for `COc1ccc2cc(C(=O)O)ccc2c1` [6-Methoxy-2-naphthoic acid]: 1.19; for `CCCCOc1c(C(=O)c2c(F)cc(C)cc2F)c[nH]c2nncc1-2`: 2.1; for `O=C(NOCC(O)CO)c1cc(Br)c(F)c(F)c1Nc1ccc(I)cc1F` (configuration not stated): 1.17.
On the same count and under the same terms, to `CCOC(=O)[C@H](CCc1ccccc1)N[C@H]1CCCN2CCC[C@@H](C(=O)O)N2C1=O` [Cilazapril Monohydrate] belongs 1.38.
As to `CCC(=O)O[C@]1(C(=O)CCl)[C@@H](C)C[C@H]2[C@@H]3CCC4=CC(=O)C=C[C@]4(C)[C@@]3(F)[C@@H](O)C[C@@]21C` [Clobetasol propionate], the Euclidean distance worked out at 1.96.
Same read-out and setting: the same measure for `Clc1ccc(C2(c3ccc(-c4cn[nH]c4)cc3)CCNCC2)cc1`: 3.48.
Still for that read-out and setting: the same measure for `COc1cc(NS(=O)(=O)c2ccc(N)cc2)nc(OC)n1` [Sulphadimethoxine]: 1.44.
